23 molecules from PubChem BioAssay AID2360 (The Scripps Research Institute Molecular Screening Center, 2010) can be followed below.

For orientation: inhibition means the relative decrease from the control value, in per cent.

SMILES strings stand for the structures. Out of some 1,900 compounds screened, about 85 (4%) were called active. These entries were drawn from the full list. Values without a mark were called inactive.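 How the source made its calls: active means mean PP5 inhibition over triplicate wells above about 9.5% taken from the earlier PP1 screen (limit read from the data); inactive means the rest.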

Serine/threonine-protein phosphatase 5 (Homo sapiens), sequence (P53041 whole entry, looked up): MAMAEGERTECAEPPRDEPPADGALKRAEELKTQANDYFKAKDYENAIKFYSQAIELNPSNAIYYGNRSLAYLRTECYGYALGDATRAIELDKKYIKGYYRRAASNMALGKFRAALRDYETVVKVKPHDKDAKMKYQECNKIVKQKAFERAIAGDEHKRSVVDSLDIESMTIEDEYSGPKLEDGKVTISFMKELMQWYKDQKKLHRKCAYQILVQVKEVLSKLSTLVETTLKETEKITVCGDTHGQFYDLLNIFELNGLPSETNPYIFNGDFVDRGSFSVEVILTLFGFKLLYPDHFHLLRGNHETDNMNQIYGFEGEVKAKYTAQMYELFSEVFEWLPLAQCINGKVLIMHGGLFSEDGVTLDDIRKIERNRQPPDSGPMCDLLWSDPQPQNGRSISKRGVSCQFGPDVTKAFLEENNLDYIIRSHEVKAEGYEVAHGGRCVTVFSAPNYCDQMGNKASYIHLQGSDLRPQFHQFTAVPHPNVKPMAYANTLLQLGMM

This assay concerns the target Serine/threonine-protein phosphatase 5 (Homo sapiens) (UniProt P53041). Nature of the assay: human PP5 catalytic subunit inhibitors – biochemical, fluorescence, triplicate, counter-screen for PP1 inhibitor project, confirmation (AID 2360). Conditions: purified PP5c, OMFP fluorescence; at 6.7 µM; hits give high values. (In general: A counterscreen serves to expose hits that act by an unwanted route or on another target.)
Consider `O=C(Nc1ccc(S(=O)(=O)Nc2nccs2)cc1)c1cc(-c2ccncc2)nc2ccccc12`, for which the inhibition is 0.33%. With `CN1CCN(CCCNC(=O)c2ccc(/C=C3\Oc4ccccc4N(Cc4ccc(Cl)cc4)C3=O)cc2)CC1`, the inhibition was 0.17%.

`CCOc1ccc(/C=C/C(=O)OCC(=O)c2ccccc2OC)cc1OC`: the inhibition is -0.62%. To `Cc1cc(-c2csc(N)n2)c(C)n1-c1ccccc1` belongs -5.26%; to `CCn1c(SCC(=O)Nc2cc(C)ccc2C)nnc1-c1cnccn1`, -3.87%; to `COC(=O)Cc1cc(=O)n(-c2nc3ccccc3s2)[nH]1`, 0.87%. To `CCCOc1ccc(C2C(C(=O)c3ccc(C)o3)=C(O)C(=O)N2CCCn2ccnc2)cc1` (stereo not drawn) belongs 2.29%; to `CC1CCCCN1S(=O)(=O)c1ccc(C(=O)Nc2nnc(-c3cccs3)o2)cc1` (stereo not drawn), 1.29%.

As to `O=C(CSc1nnc(C2CC2)n1Cc1ccccc1)Nc1cccnc1Cl`, the inhibition was -2.71%. On to `Cc1ccc(-n2nc3ccc(NC(=O)/C=C/c4ccco4)cc3n2)cc1C`, for which the inhibition is -6.55%. With `COc1ccc(NC(=O)C2C3CCC(O3)C2C(=O)O)cc1OC` (stereo not drawn) the figure was 39.5% (active); with `O=C1C(=O)N(CC2COc3ccccc3O2)c2ccccc21` (stereo not drawn), -2.89%. To `O=C1c2cccc(OCC(=O)N3N=C(c4cccs4)CC3c3ccc(F)cc3)c2CCN1Cc1ccccc1` (stereo not drawn) belongs -2.07%; to `C=CCN(CC=C)S(=O)(=O)c1ccc(C(=O)Nc2nc3c(s2)CCc2ccccc2-3)cc1`, -1.58%; to `Cc1cc(Nc2ccccc2)n(C(=O)c2ccc(N)cc2)n1`, 3.89%.

In the case of `O=C(Nc1cccc(-c2nc3ccccc3[nH]2)c1)c1ccc(C(=O)Nc2cccc(-c3nc4ccccc4[nH]3)c2)cc1`, the inhibition is -2.5%. With `N#Cc1c(-c2ccccc2)nc(SCc2cccc(C(F)(F)F)c2)[nH]c1=O` the figure was -1.06%; with `Cc1ccc(Cn2nnc3c(=O)[nH]c(C4CCN(S(=O)(=O)/C=C/c5ccccc5)CC4)nc32)cc1`, 2.46%. To `CCNS(=O)(=O)c1ccc(NC(=O)Nc2cccc(C(F)(F)F)c2)cc1` belongs 7.24%; to `COc1cc(C2C(C(=O)c3ccc(C)o3)=C(O)C(=O)N2CCc2ccccc2)ccc1O` (stereo not drawn), 1.74%. To `Cc1ccc(N2C(=O)C3N=NN(CC(=O)N4N=C(c5cccc6ccccc56)CC4c4ccccc4)C3C2=O)cc1` (stereo not drawn) belongs -0.1%; to `CCC(=C/c1sc2ccc3ccccc3c2[n+]1C)/C=C1\Sc2ccc3ccccc3c2N1C`, 0.84%; to `COc1cccc(/C=N/NC(=O)c2[nH]nc3c2CCc2ccccc2-3)c1O`, -2.54%.
